The text below walks through data of PubChem BioAssay (NCATS).

Test [1] has as its target Aldehyde dehydrogenase, mitochondrial (Homo sapiens) (UniProt P05091). Description: qHTS for Inhibitors of the Aldehyde Dehydrogenase Family (ALDH2) Confirmatory screens (AID 2061303; active = well fitted inhibition curve with a large enough effect; title and protocol of this record describe different tests; also: nearly all actives have a fitted effect of over 45% in size; also: potency is read from the fitted curve at half-maximal effect).
Test [2] in a line: qHTS for Inhibitors of the Aldehyde Dehydrogenase Family (ALDH1A2, ALDH1A3, ALDH2, ALDH3A1) (AID 2061307; also: nearly all actives have a fitted effect of over 50% in size; as to Potency: test system not described further here; potency is read from the fitted curve at half-maximal effect). (Quantitative high-throughput screening tests each substance at several concentrations.)
For test [3], the target named is Aldehyde dehydrogenase, mitochondrial (Homo sapiens) (UniProt P05091). Description: qHTS for Inhibitors of the Aldehyde Dehydrogenase Family (ALDH2) Primary screen (AID 2061308). Also: nearly all actives have a fitted effect of over 55% in size. Also: potency is read from the fitted curve at half-maximal effect.
Test [4] concerns the target Retinaldehyde dehydrogenase 3 (Homo sapiens) (UniProt P47895). Description: qHTS for Inhibitors of the Aldehyde Dehydrogenase Family (ALDH1A3) Confirmatory screens (AID 2061311). Also: nearly all actives have a fitted effect of over 60% in size. Also: potency is read from the fitted curve at half-maximal effect.
Test [5] addresses Retinal dehydrogenase 2 (Homo sapiens) (UniProt O94788). Description: qHTS for Inhibitors of the Aldehyde Dehydrogenase Family (ALDH1A2) Confirmation screens (AID 2061314). Also: nearly all actives have a fitted effect of over 65% in size. Also: potency is read from the fitted curve at half-maximal effect.
For test [6], the target named is Aldehyde dehydrogenase 1A1 (Homo sapiens) (UniProt P00352). Description: qHTS for Inhibitors of the Aldehyde Dehydrogenase Family (ALDH1A1) Confirmatory screens (AID 2061316). Also: nearly all actives have a fitted effect of over 65% in size. Also: potency is read from the fitted curve at half-maximal effect.
Test [7] concerns the target Retinaldehyde dehydrogenase 3 (Homo sapiens) (UniProt P47895). Description: qHTS for Inhibitors of the Aldehyde Dehydrogenase Family (ALDH1A3) Primary screen (AID 2061315).

Molecules are shown by their SMILES. Results filed as inconclusive are left out. Activity calls are given as the source filed them. Unless noted, calls follow the shape of the dose curve; as a rule, active = well fitted curve in the direction sought with a large enough effect; inconclusive = small, poorly fitted or top-dose-only effect, or another doubt; inactive = no such curve, though single readings can be large; an effect the other way counts as inactive or inconclusive.

Turning to `Oc1ccc(Oc2ccccc2F)c2cccnc12`, the Potency in test [1] is 4.49 µM (active); in test [2], 17 µM (active); in test [4], 2.01 µM (active); in test [5] it was 2.01 µM (active); in test [6], 5.04 µM (active). Besides, the Potency result in test [3] was “inactive”.

As for `Cc1cccc(Nc2nc(C#N)nc(NC3CCCC3)n2)c1`, the values for the Potency in test [1], in test [2] and in test [4] were 2.51 µM (active), 0.447 µM (active) and 17.8 µM (active), respectively. Besides, the Potency result in test [3] and in test [7] was “inactive” in each case.

Consider `CC(C)(C)CNc1nc(C#N)nc(Nc2ccccc2)n1`, for which the Potency result in test [1], in test [3], in test [4] and in test [7] was “inactive” throughout. Besides, the Potency in test [2] was 12.7 µM (active).

As for `CC(=O)c1ccc(N2CCN(C(=O)c3ccc4c(c3)CC(=O)N4)CC2)cc1`, the Potency entry in test [1], in test [2], in test [3], in test [4] and in test [7] was “inactive” in each case.

As to `CCOC(=O)c1cccc(-n2cccc2/C=C2\NC(=O)N(CC(=O)O)C2=O)c1`, the Potency result in test [1], in test [2], in test [3], in test [4] and in test [7] was “inactive” in each case.

As for `O=C(O)c1ccc(N2C(=O)/C(=C/c3ccc(-c4ccc([N+](=O)[O-])cc4)o3)C=C2c2ccccc2)cc1`, the Potency in test [1] was 1.59 µM (active); in test [2], 11.3 µM (active); in test [3], 3.98 µM (active); in test [4], 20.1 µM (active); in test [5], 5.65 µM (active); in test [6], 3.18 µM (active).

For the molecule `N#Cc1nc(Nc2cccc(Br)c2)nc(NC2CCCC2)n1`, the Potency result in test [1], in test [3], in test [4] and in test [7] was “inactive” throughout. Moreover, the Potency in test [2] was 10.1 µM (active).

On to `COc1ccc(C2Nc3ccccc3C(=O)N2Cc2cccc(C(F)(F)F)c2)cc1COc1ccc(NC(C)=O)cc1` (stereo not drawn), for which the Potency in test [1] was 11.2 µM (active); in test [2] it was 4 µM (active); in test [4], 10 µM (active). Moreover, the Potency result in test [3] and in test [7] was “inactive” in each case.

For `Cn1nnnc1Sc1ncnc2scc(-c3cnc(N)nc3)c12`, the Potency entry in test [1], in test [2], in test [3], in test [4] and in test [7] was “inactive” throughout.

For `COc1ccc(C2Nc3ccccc3C(=O)N2Cc2ccccc2C(F)(F)F)cc1COc1ccc(NC(C)=O)cc1` (stereo not drawn), the Potency was 0.316 µM (active) in test [1], 2.25 µM (active) in test [2] and 15.9 µM (active) in test [4]. Moreover, the Potency entry in test [3] and in test [7] was “inactive” in each case.

Regarding `S=C(Nc1cc(Cl)ccn1)N1CCN(c2ccc3ccccc3n2)CC1`, the Potency in test [1] was 7.94 µM (active); in test [2] it was 14.1 µM (active); in test [3], 1.58 µM (active); in test [4] it was 22.5 µM (active); in test [6], 5.65 µM (active). Further, the Potency result in test [7] is “inactive”.

Regarding `O=[N+]([O-])c1ccc(S(=O)(=O)c2ccc(Cl)cc2)nc1`, the Potency in test [1] was 0.504 µM (active); in test [2], 2.82 µM (active); in test [3], 0.251 µM (active); in test [4] it was 28.2 µM (active); in test [5] it was 3.16 µM (active); in test [6], 0.283 µM (active).

As to `Cc1ccc(Nc2nc(C#N)nc(NC3CCCC3)n2)cc1`, the Potency result in test [1], in test [2], in test [3], in test [4] and in test [7] was “inactive” throughout.

As for `O=C(Nc1ccc2c(c1)CCC2)Nc1nnc(-c2ccncc2)s1`, the Potency entry in test [1], in test [2], in test [3], in test [4] and in test [7] was “inactive” throughout.

On to `O=C(NN1CCCC1)NS(=O)(=O)c1ccc(Cl)cc1`, for which the Potency result in test [1], in test [2], in test [3], in test [4], in test [5] and in test [6] was “inactive” each time.

As to `COc1ccc(C2=Nn3c(nnc3-c3ccccc3C)SC2)cc1`, the Potency result in test [1], in test [2], in test [3], in test [4] and in test [7] was “inactive” in each case.

Regarding `O=C1CCCC2=C1C(c1[nH]ncc1Cl)NC(=S)N2` (stereo not drawn), the Potency entry in test [1], in test [2], in test [3], in test [4] and in test [7] was “inactive” throughout.

As to `O=C(NC1CCCc2c1cnn2-c1ccc(F)cc1F)c1ccc(C(=O)c2ccccc2)cc1` (stereo not drawn), the Potency result in test [1], in test [2], in test [3], in test [4] and in test [7] was “inactive” throughout.

Turning to `N#Cc1c(C(=O)c2cccs2)no[n+]1[O-]`, the Potency in test [1] was 3.98 µM (active); in test [2], 2.24 µM (active); in test [3], 0.282 µM (active); in test [4], 1.59 µM (active); in test [5], 3.16 µM (active); in test [6], 0.225 µM (active).

For the molecule `Cc1ccnc(NC(=S)N2CCN(c3ccc(N)cc3)CC2)c1`, the Potency entry in test [1], in test [2], in test [3], in test [4] and in test [7] was “inactive” in each case.

As for `COc1ccc(-c2nc3ccccc3c(=O)n2Cc2ccc(CNC(=O)CO)cc2)cc1COc1ccc(NC(C)=O)cc1`, the Potency entry in test [1] and in test [3] was “inactive” throughout. The Potency in test [2] was 8.96 µM (active); in test [5] it was 15.9 µM (active).

Take `COc1ccc(CN(Cc2ccccc2)C(=O)c2ccccc2O)cc1`: the Potency entry in test [1], in test [2], in test [3], in test [5] and in test [7] was “inactive” each time.

Take `Cc1cccc(S(=O)(=O)NC2CCN(C#N)C2)c1` (stereo not drawn): the Potency entry in test [1], in test [2], in test [3], in test [4] and in test [7] was “inactive” throughout. For the same molecule, in test [6], the Potency is 11.3 µM (active).

Regarding `CN1CCN(C2CCN(Cc3ccc(O)c4ncccc34)CC2)CC1`, the Potency result in test [1], in test [2], in test [3] and in test [5] was “inactive” each time.

For the molecule `Cc1cc2c(s1)c(C=O)c(C(=O)NCc1ccccc1F)n2C`, the Potency result in test [1], in test [3], in test [5] and in test [7] was “inactive” in each case. In addition, in test [2], the Potency was 1.27 µM (active).

For the molecule `Cc1cccc(C[C@H](C(=O)O)N2C(=O)c3ccc(C(=O)O)cc3C2=O)c1`, the Potency entry in test [1], in test [2], in test [3], in test [4], in test [7] and in test [6] was “inactive” throughout.

Turning to `O=C(c1ccccc1)N1CCN(c2nc(-c3ccc(Br)cc3)cs2)CC1`, the Potency in test [1] and in test [2] was 15.8 µM (active) in each case. Further, the Potency result in test [3], in test [5] and in test [7] was “inactive” throughout.

`COc1ccc(C2Nc3ccccc3C(=O)N2Cc2ccc(C(F)(F)F)cc2)cc1COc1ccc(NC(C)=O)cc1` (stereo not drawn): the Potency in test [1] was 0.447 µM (active); in test [2] it was 3.57 µM (active); in test [4] it was 2.51 µM (active); in test [6], 22.5 µM (active). Moreover, the Potency result in test [3] and in test [7] was “inactive” in each case.

Consider `Cc1ccc(NS(=O)(=O)c2ccc3c(c2)CC(=O)N3)cc1C`, for which the Potency entry in test [1], in test [2], in test [3], in test [4] and in test [7] was “inactive” each time. Further, in test [6], the Potency was 1.59 µM (active).

Regarding `Cc1cccc(-n2cnc3cc(C(=O)N4CCCC(C)(C)C4)ccc32)c1`, the Potency result in test [1], in test [2], in test [3], in test [5] and in test [7] was “inactive” each time.
